PubChem BioAssay AID504329 (Southern Research Specialized Biocontainment Screening …, 2011)
Hit rate of the full screen: of about 340,000 compounds, about 1,000 (0.29%) were called active. No stated cut-off is given here; in the data, inconclusive means inhibition above about 27% without an active follow-up result; inactive means below that. A selection follows. Results with a measured potency or affinity are listed apart.

assay: NS1A inhibition, H1N1 influenza, cell based functional assay (AID 504329); details: percent inhibition, at 12.5 µM, hits give high values

Compound	inhibition
Cc1ccccc1-c1n[nH]c(=S)n1/N=C/C=C/c1ccco1	-17.6% (inactive)
CNC(=O)Cn1nc(-c2ccc(C)c(S(=O)(=O)N(C)C)c2)c2ccccc2c1=O	-13.6% (inactive)
O=C1C(Nc2ccccc2)=C(N2CCCCC2)C(=O)c2ccccc21	15.3% (inactive)
CC(=O)N(C)C1=C(N2CCOCC2)C(=O)c2ccccc2C1=O	1.43% (inactive)
CC(=O)N(C1=C(N2CCOCC2)C(=O)c2ccccc2C1=O)c1ccc(C(=O)O)cc1	0.48% (inactive)
COc1ccccc1NC1=C(N2CCCCC2)C(=O)c2ccccc2C1=O	-0.23% (inactive)
O=C(Nc1ccc(OC(F)F)cc1)c1cc(S(=O)(=O)N2CCOCC2)ccc1F	-7.89% (inactive)
COCc1c(C(=O)OCC(=O)N(C)C2CCS(=O)(=O)C2)oc2ccccc12 (configuration not stated)	-9.04% (inactive)
Cc1ccccc1NC(NC(=O)c1cccnc1)C(Cl)(Cl)Cl (configuration not stated)	-5.69% (inactive)
Cc1ccc(S(=O)(=O)Nc2ccc(N=Nc3ccc(O)cc3)cc2)cc1	4.71% (inactive)
Cc1ccc(S(=O)(=O)/N=C2\C=C(NS(=O)(=O)c3ccccc3)C(=O)c3ccccc32)cc1	8.43% (inactive)
COCCC(=O)N1CCC(Oc2ccc(C(=O)NC3CCOC(C)(C)C3)cc2)CC1 (configuration not stated)	5.89% (inactive)
O=C1C(=O)c2ccc(-c3ccccc3)cc2-c2ccccc21	-3.6% (inactive)
O=C1C(=O)c2ccccc2-c2ccccc21	5.48% (inactive)
CC1CCN(CCCNC(=O)c2cc3c(s2)-c2ccccc2OC3)CC1	-6.94% (inactive)
Cc1c(Cl)cccc1NC(=O)CC1Oc2ccccc2NC1=O (configuration not stated)	-22.6% (inactive)
Fc1ccc(/C=N/NC(=S)Nc2cccnc2)cc1	-6.6% (inactive)
S=C(N/N=C/c1ccc2ncccc2c1)Nc1cccnc1	-1.92% (inactive)
COc1cc(/C=N/NC(=S)Nc2cccnc2)cc(OC)c1OC	-1.86% (inactive)
Fc1cccc(F)c1/C=N/NC(=S)Nc1cccnc1	4.25% (inactive)
COc1cccc(/C=N/NC(=S)Nc2cccc(S(=O)(=O)N(C)C)c2)c1	-0.6% (inactive)
Fc1ccc(/C=N/NC(=S)Nc2cccnc2)cc1F	5.25% (inactive)
Oc1ccc(/C=N/NC(=S)Nc2cccnc2)cc1O	-4.43% (inactive)
CN(C)S(=O)(=O)c1cccc(NC(=S)N/N=C/c2cc(Br)ccc2O)c1	-4.31% (inactive)
O=S(=O)(c1ccccc1)N1CCN(C2CCCCCCC2)CC1	-3.77% (inactive)

Compound	inhibition
CCCn1c(=O)c(C(=O)NCc2ccc3c(c2)OCO3)c(O)c2ccccc21	-2.14% (inactive)
COc1ccc2oc(C(=O)OCC(=O)N3CC(C)CC(C)C3)c(C)c2c1 (configuration not stated)	-0.35% (inactive)
CSCCC(NC(=O)c1ccccc1)C(=O)NC1CCCC1 (configuration not stated)	1.8% (inactive)
COC(=O)c1ccc2c(c1)C(=O)/C(=C/c1ccc(C)cc1)O2	0.65% (inactive)
CC1(C)Cc2c(cnn2-c2ccccc2)C(NC(=O)CCCn2cncn2)C1 (configuration not stated)	4.41% (inactive)
Cc1ccccc1CN1CCC(n2nccc2NC(=O)CCCc2ccccc2)CC1	-1.87% (inactive)
O=C(NCc1cnn(-c2ccccc2)c1)C1CCC(=O)N(C2CC2)C1 (configuration not stated)	-1.14% (inactive)
CC(C)C(NC(=O)C(NC(=O)C1OC2OC(C)(C)OC2C2OC(C)(C)OC12)C(C)C)C(=O)O (configuration not stated)	4.15% (inactive)
Oc1ccc(/C=N/NC(=S)Nc2cccnc2)cc1	-2.94% (inactive)
COc1ccccc1/C=N/NC(=S)Nc1cccnc1	2.47% (inactive)
COc1cccc(/C=N/NC(=S)Nc2cccnc2)c1	8.47% (inactive)
Fc1c(F)c(F)c(/C=N/NC(=S)Nc2cccnc2)c(F)c1F	4.9% (inactive)
COC(=O)c1cc(OC)c(OC)cc1NC(=O)C(C)Sc1ccc(C)cc1 (configuration not stated)	-9.85% (inactive)
CC1(C)C2CC=C(CN3CCC(O)CC3)C1C2 (configuration not stated)	4.73% (inactive)
O=C(Nc1ccc(Cl)cc1)Nc1ccccn1	-13.9% (inactive)
COc1ccc(CNC(=O)Cn2nc(C(F)(F)F)c(Br)c2C)cc1	-1.07% (inactive)
Nc1ccc(NC(=S)Nc2ccccc2)cc1	8.73% (inactive)
O=C(NCCNC(=O)c1ccccn1)c1ccc(F)cc1	4.55% (inactive)
CCOc1ccc(OCc2ccc(C(=O)N/N=C(\C)c3ccccn3)cc2)cc1	-8.32% (inactive)
CC(C)(C)c1ccc(C(=O)NCCCNC(=O)c2ccccn2)cc1	0.93% (inactive)
C/C(=N\NC(=O)c1ccc(Cl)cc1)c1ccccn1	-5.53% (inactive)
CSc1ccc(CN(C)C(=O)c2cc(Cl)c3c(c2)OCCO3)cc1	0.05% (inactive)
Cc1ccc(C)c(S(=O)(=O)N2CCN(C(=O)CCNS(=O)(=O)c3ccc(C)c(C)c3)CC2)c1	5.37% (inactive)
Cc1ccc2nc(-c3cccc(S(=O)(=O)N4CCCC4)c3)cn2c1	-1.58% (inactive)
COc1ccc(C(=O)NCCc2c[nH]c3ccccc23)cc1S(=O)(=O)N1CCCCC1C (configuration not stated)	-1.05% (inactive)

Compound	inhibition
Cc1c(-c2ccccc2)nc2ccccc2c1C(=O)Nc1ccncc1	-4.14% (inactive)
CC(C)=CCC[C@](C)(O[C@@H]1O[C@H](CO[C@@H]2OC[C@H](O[C@@H]3OC[C@@H](O)[C@H](O)[C@H]3O)[C@H](O)[C@H]2O)[C@@H](O)[C@H](O)[C@H]1O)C1CC[C@]2(C)C1[C@H](O)CC1[C@@]3(C)CC[C@H](O)C(C)(C)C3[C@@H](O)C[C@]12C (some centres not stated)	-10.2% (inactive)
CC(=O)N1CCN(c2ccc(NCc3ccc(-c4cccc(Cl)c4)o3)cc2)CC1	23.9% (inactive)
CC(=O)N1CCN(c2ccc(NCc3ccc(Br)o3)cc2)CC1	6.1% (inactive)
C=CCn1c(CC(=O)Nc2ccc(C)cc2C)nnc1SCC(=O)N1CCOCC1	-7.34% (inactive)
C/C(=C\c1ccccc1)CN1CCN(c2cccc(Cl)c2)CC1	-1.4% (inactive)
Cc1ncc(N=Nc2ccc(F)cc2)c(-c2ccc(Cl)cc2)n1	10.6% (inactive)
Cc1ncc(N=Nc2ccccc2)c(-c2ccccc2)n1	23.1% (inactive)
COc1ccc(N=Nc2nc(-c3ccccc3)c(-c3ccccc3)[nH]2)cc1	13.8% (inactive)
COc1ccc(-c2nc(C)ncc2N=Nc2ccccc2)cc1	24.1% (inactive)
CSC1=N/C(=C/c2ccc(-n3cncn3)cc2)C(=O)N1	18.2% (inactive)
CSC(=S)N/N=C(\C)c1ccc(Br)cc1	-6.45% (inactive)
CC(=NNC(=S)N1CCN(c2ccccn2)CC1)c1ccccn1	15.8% (inactive)
CC(=NNC(=S)N1CC2CCC(CC2)C1)c1cccc(C)n1	23.1% (inactive)
S=C(Nc1ccc2nc(-c3ccccn3)c(-c3ccccn3)nc2c1)N1CCCCC1	-3.09% (inactive)
CC(=NNC(=S)N1CCCCCC1)c1cccc2cccnc12	25.3% (inactive)
Cc1cccc(C(=S)N2CCOCC2)n1	-4.89% (inactive)
C/C(=N/O)c1ccccn1	1.41% (inactive)
CSC(=S)N/N=C(\C)c1ccccc1	-5.26% (inactive)
O=C(CN1C(=O)c2ccc([N+](=O)[O-])cc2C1=O)Nc1ccccc1N1CCCC1	-7.2% (inactive)
Cc1ccsc1/C=N/Nc1nc(=O)[nH]nc1C	12% (inactive)
O=[N+]([O-])c1cc([N+](=O)[O-])c(Oc2ccc(Br)cc2Br)cc1NN1CCCCC1	-0.23% (inactive)
NCCCC[C@H](N)c1nnc([C@H](CCC(=O)O)NC(=O)C2CCNCC2)o1	11.3% (inactive)
C[C@H]1CN([C@@H](C)CO)C(=O)c2cccc(NC(=O)c3ccncc3)c2O[C@H]1CN(C)C(=O)Nc1ccccc1	-10.3% (inactive)
S=C(NCc1ccccc1)N1CCN(C2CCCCC2)CC1	-12% (inactive)

Compound	inhibition
C/C(=N\NC(=O)C1CCCN(S(=O)(=O)c2ccccc2)C1)c1ccncc1 (configuration not stated)	-23.8% (inactive)
S=C(Nc1ccccc1)N1CCN(C2CCCCC2)CC1	11.4% (inactive)
C/C(=N\NC(=O)C1CCCN(S(=O)(=O)c2ccccc2)C1)c1cccnc1 (configuration not stated)	-20.5% (inactive)
CC(=O)C1=C(O)C(=O)N(CCC(=O)O)C1c1ccccc1[N+](=O)[O-] (configuration not stated)	-13.3% (inactive)
Cc1ccccc1Nc1ccc(S(=O)(=O)N2CCOCC2)cc1[N+](=O)[O-]	12.2% (inactive)
Cc1ccc(Nc2ccc(S(=O)(=O)N3CCOCC3)cc2[N+](=O)[O-])c(C)c1	11.1% (inactive)
COc1ccc(C(=O)NCCc2nnc3ccc(SCC(=O)Nc4ccccc4)nn23)cc1	-20% (inactive)
Cc1ccc(OCC(=O)N2CCC(N3CC(C)CC(C)C3)CC2)cc1 (configuration not stated)	17% (inactive)
O=C(O)COc1ccc(S(=O)(=O)NCCc2ccccc2)cc1	-12% (inactive)
Oc1ccccc1Nc1ccccn1	-5.39% (inactive)
c1ccc(Nc2ccccn2)nc1	-3.53% (inactive)
O=C(O)c1ccccc1C(=O)c1ccc(F)c(F)c1	3.3% (inactive)
O=C(NCCCNC(=O)c1cccnc1)c1ccc(Cl)cc1	-0.27% (inactive)
Cc1cccc(C)c1NC(=O)C(NC(=O)CN1C(=O)c2ccccc2C1=O)c1ccccc1 (configuration not stated)	-3.98% (inactive)
Cc1cc(Cl)ccc1OCC(=O)O	-1.09% (inactive)
C=C(CC)C(=O)c1ccc(OCC(=O)O)c(Cl)c1Cl	0.79% (inactive)
O=C(COC(=O)COc1ccc(Cl)cc1Cl)NC1CC1	0.21% (inactive)
CN(CC(=O)Nc1ccccc1C(=O)NC1CC1)Cc1ccc(N(C)C)cc1	0.15% (inactive)
Nc1ccc(NC(=O)c2ccccc2)c2c1C(=O)c1ccccc1C2=O	24.3% (inactive)
O=C(Nc1ccc2c(c1)C(=O)c1ccccc1-2)c1ccccc1	-5.09% (inactive)
Nc1c(Br)cc(Br)c2c1C(=O)c1c(cccc1S(=O)(=O)O)C2=O	5.84% (inactive)
Cc1cc(C)c(NC(=O)COC(=O)c2cccc3c2C(=O)c2ccccc2C3=O)c(C)c1	3.94% (inactive)
